Here are results for 40 molecules from PubChem BioAssay (Tox21).

Where “and” joins values, the source holds several entries; their conditions need not be identical. Identical values can stand only once. Records with an inconclusive call do not appear. A number with no mark means an inactive call. Calls of active or inactive are those of the source. Calls follow the shape of the dose curve; as a rule, active = well fitted activation curve with a large enough effect in the repeat runs; inconclusive = weak or mixed curves; inactive = flat fitted curve, though single readings scatter.
% is scaled to controls: 0 for no effect and ±100 for the full control effect; potency is read from the fitted curve at half-maximal effect.

The nature of the experiment: A CellTox Green Cytotoxicity Assay to monitor cytotoxicity in HepG2 cells - 16 hour (AID 1224876). Also: nearly all actives have a fitted effect of over 45% in size. To be noted: CellTox Green fluorescence; series mostly up to 76.8 µM; cytotoxicity increase: at the top concentration. An excerpt: National Center for Advancing Translational Sciences [NCATS]
NIH Chemical Genomics Center [NCGC]
U.S. Environmental Protection Agency [EPA]
National Institutes of Environmental Health Sciences [NIEHS]
National Toxicology Program [NTP]
Cell-based models are critical for drug discovery. Determining the natural cytotoxic effects resulting from test compounds is an essential research activity. A CellTox Green Cytotoxicity Assay to monitor cytotoxicity in real time of continues cell culture during 40 hours of the compound treatment was used to screen Tox21 10K library compounds in HepG2 cells. CellTox Green Cytotoxicity Assay is a nonlytic, homogeneous, biofluorescent method to measure cytotoxicity in cell culture after experimental manipulation. The assay system uses a proprietary asymmetric cyanine dye that is excluded from viable cells but preferentially stains the dead cell's DNA. […] Viable cells produce no appreciable increases in fluorescence. Therefore, the fluorescence signal produced by the binding interaction with dead cell DNA is proportional to cytotoxicity.
The mixture of HepG2 cell suspension and reagents were dispensed at 600cells/6 ul/well in 1536-well tissue culture treated black solid bottom plates using a Multidrop dispenser. After the assay plates were incubated at a 37 C/5% CO2 incubator for 5 hours, 23 nL of compounds dissolved in DMSO, positive and negative controls was transferred to the assay plate by a pintool work station. The plates were incubated at 37 C for 40 hours. The fluorescence intensity were measured at 0h, 8h, 16h, 24h, 32h and 40h time points using ViewLux plate reader during compound treatment.
On to `CN1N=C(C(N)=O)CCC1=O`, for which the “cytotoxicity increase” value is 4% [at 35.3 µM].
On the same count and under the same terms, under `CCOC(=O)[C@H](CCc1ccccc1)N[C@@H](C)C(=O)N1[C@H](C(=O)O)C[C@@H]2CCC[C@@H]21` stands -9.21% [at 35.3 µM]; under `CO/N=C(/C(=O)N[C@@H]1C(=O)N2C(C(=O)OCOC(=O)C(C)(C)C)=C(C)CS[C@H]12)c1csc(N)n1`, 2.77% [at 35.3 µM].
Same read-out and setting: the value for `OCCOc1ccc(OCCO)cc1` was 6.56%; that for `CCc1ccc(O)c(OC)c1` was -3.12%; that for `O=[N+]([O-])c1ccc(F)cc1F` was -6.66%.
On the same count and under the same terms, under `FC1(F)C(F)(F)C(F)(F)C2(F)C(F)(F)C(F)(F)C(F)(F)C(F)(F)C2(F)C1(F)F` (stereo not given) stands -7.18% [at 35.3 µM]; under `C[C@H]1C[C@@H](O)CC(C)(C)C1`, 15.7%; under `CCc1cccc2c(CCO)c[nH]c12`, 2.54% [at 35.3 µM].
Turning to `COC(C)(C)CCCC(C)CC=O` (stereo not given), the “cytotoxicity increase” value was 1.56%.
Still for that read-out and setting: under `CCCCCCCCCCCCCCCCC` stands -9.94%; under `CN1C(=O)N(C)C(O)C1O` (stereo not given), -9.83%.
Still for that read-out and setting: under `CN1CCN(c2cc3c(cc2F)c(=O)c(C(=O)O)cn3-c2ccc(F)cc2)CC1` stands -1.58% [at 35.3 µM]; under `NC(CSCC(=O)O)C(=O)O` (stereo not given), -19.1% [at 35.3 µM].
With `CCCCOCCOCCOCCCC`, the “cytotoxicity increase” value was -0.187%.
Still for that read-out and setting: the value for `Cc1c(NC(C)C)c(=O)n(-c2ccccc2)n1C` was 1.35% [at 35.3 µM]; that for `O=C(O)c1ccccc1OP(=O)(O)O` was -9.56% [at 35.3 µM]; that for `COc1ccc2c(c1)c(CC(=O)OCC(=O)O)c(C)n2C(=O)c1ccc(Cl)cc1` was -0.808% [at 35.3 µM].
Same read-out and setting: the value for `Nc1nc2c(ncn2COC(CO)CO)c(=O)[nH]1` was -26.2% [at 35.3 µM].
The same measure, in the same setting: the value for `NC(=O)c1ccc([N+](=O)[O-])cc1` was 0.0065%; that for `Cc1sccc1Br` was -10.1% [at 35.3 µM]; that for `COc1nc(N)nc2c1ncn2[C@@H]1O[C@H](CO)[C@@H](O)[C@@H]1O` was -15.3% [at 35.3 µM].
On to `CC(C)(O)C#CC(C)(C)O`, for which the “cytotoxicity increase” value was 9.17%.
The same measure, in the same setting: under `OC(CCN1CCCCC1)(c1ccccc1)C1CC2C=CC1C2` (stereo not given) stands 6.54% [at 35.3 µM].
On the same count and under the same terms, under `CN(C(=O)c1c(O)c2ccccc2n(C)c1=O)c1ccccc1` stands -1.86% [at 35.3 µM].
The same measure, in the same setting: the value for `CC/C=C\CC/C=C/C(OCC)OCC` was -9.39%.
Consider `CC(=O)CC(C)C`, for which the “cytotoxicity increase” value was 1.37%.
The same measure, in the same setting: under `C1CN(CCOCCN2CCOCC2)CCO1` stands -6.03%; under `C=CCS(=O)(=O)O`, 1.84%.
Still for that read-out and setting: the value for `Nc1c2c(nc3ccccc13)CCCC2O` (stereo not given) was -0.843% [at 35.3 µM]; that for `CCOC(C)(C)C` was -13%.
On the same count and under the same terms, under `CCCCC/C=C\CCC=O` stands -1.18%; under `ClC(Cl)(Br)Br`, -4.63%; under `C=COCC1CCC(CO)CC1` (stereo not given), -0.346%.
In the case of `CN(C)CCCN1c2ccccc2CCc2ccc(Cl)cc21`, the Potency is 54.9 µM (active) and 21.3 µM (active).
Same read-out and setting: under `O=C1CCCCCCCCCCCN1` stands “inactive”.
For `NCCCNCCSP(=O)(O)O`, the cytotoxicity increase was -2.65% [at 6.97 µM].
For `NS(=O)(=O)c1cc2c(cc1Cl)NC(C1CC3C=CC1C3)NS2(=O)=O` (stereo not given), the “cytotoxicity increase” value is 11.9% [at 35.3 µM].
Turning to `CCCC(=O)O[C@]1(C(=O)CO)CC[C@H]2[C@@H]3CCC4=CC(=O)CC[C@]4(C)[C@H]3[C@@H](O)C[C@@]21C`, the “cytotoxicity increase” value is -15.6% [at 35.3 µM].
On the same count and under the same terms, the value for `CC(C)CCCC(C)N` (stereo not given) was -17.7% [at 35.3 µM].
